Among the data in PubChem BioAssay AID652105 (National Center for Advancing Translational Sciences (NCATS), 2013) are max response values, retold here.

In all, about 330,000 compounds went through this assay and about 4,100 (1.2%) were called active. Inconclusive results (about 2%) are left out. The sample as a whole holds a higher share of actives than the screen did. Values without a mark were called inactive. The calls were made as follows: active = max response of -50% or lower; inconclusive = between -30% and -50%; inactive = -30% or higher.
% is scaled to controls: 0 for no effect and ±100 for the full control effect.

Chain of Phosphatidylinositol 5-phosphate 4-kinase type-2 alpha (Homo sapiens) (P48426 whole entry, looked up, canonical isoform): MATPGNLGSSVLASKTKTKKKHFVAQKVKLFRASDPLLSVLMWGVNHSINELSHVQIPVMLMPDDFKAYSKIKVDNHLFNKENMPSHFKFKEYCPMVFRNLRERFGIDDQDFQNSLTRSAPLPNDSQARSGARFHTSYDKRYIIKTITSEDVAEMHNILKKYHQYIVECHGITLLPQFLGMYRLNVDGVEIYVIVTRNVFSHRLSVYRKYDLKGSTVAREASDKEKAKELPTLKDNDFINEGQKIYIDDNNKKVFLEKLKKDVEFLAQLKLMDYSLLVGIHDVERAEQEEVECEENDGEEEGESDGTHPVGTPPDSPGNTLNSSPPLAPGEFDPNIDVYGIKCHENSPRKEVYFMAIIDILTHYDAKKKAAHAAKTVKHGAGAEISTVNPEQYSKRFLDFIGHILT

For the test, the target named is Phosphatidylinositol 5-phosphate 4-kinase type-2 alpha (Homo sapiens) (UniProt P48426). Kind of test: qHTS for Inhibitors of phosphatidylinositol 5-phosphate 4-kinase (PI5P4K). Also: value at the top dose of about 77 µM. Particulars: PI5P4Kalpha enzyme, ADP-Glo luminescence, 60 min; stronger effect = lower value. The source says:
In addition to finding PI5P, we discovered the type II phosphatidylinositol 5-phosphate 4-kinase (PI5P4K) family (alpha, beta, gamma isoforms) that catalyze the conversion of PI5P to PI(4,5)P2. Alternatively, PI(4,5)P2 can also be synthesized through phosphatidylinositol-4-phosphate (PI4P) by the type I phosphatidylinositol 4-phosphate 5-kinases (PI4P5K). These PI5P4K enzymes therefore represent one way by which cells can regulate endogenous PI5P levels and play important roles in insulin signaling and in stress responses.
This proposal aims to identify and optimize specific modulators of human PI5P4K, phosphatidylinositol-5-phosphate 4-kinase (Type II PIPK), a family of kinases that regulate AKT signaling and tumor cell growth. In this project we aim to identify inhibitors of human PI5P4K using a quantitative high-throughput screening approach against the MLSMR containing ~400,000 small molecules.
NIH Chemical Genomics Center [NCGC]
NIH Molecular Libraries Probe Centers Network [MLPCN]
Assay Submitter (PI): Atsuo Sasaki, Beth Israel Deaconess Medical Center
2 microL of PI5P4Kalpha/substrate buffer (columns 1-2, 5-48) are dispensed into Greiner white solid bottom 1536-well assay plates; column 3 receives only PI5P4Kalpha buffer as 0x substrate controls; column 4 receives only substrate buffer as 0x PI5P4Kalpha controls. Final assay buffer consists of 0.038 M HEPES pH 7.4, 0.28 mM EGTA, 0.1% CHAPS, and 5% DMSO (final concentration). Compounds are then transferred via Kalypsys pin tool equipped with 1536-pin array (10 nL slotted pins, V&P Scientific, San Diego, CA). Following addition of compound, 1 microL of ATP (5 microM final concentration, all columns) is added to initiate the reaction. ATP is diluted in an assay buffer consisting of 0.02 M HEPES pH 7.4, 60 mM MgCl2, 15 microM ATP, and 0.1% CHAPS. The plates are then incubated at room temperature for 60 minutes. ADP-Glo reagent 1 is added (2 microL) and plates incubated for 45 minutes, before ADP-Glo reagent 2 (4 microL) is added and plates incubated for 30 minutes. They are then transferred to a ViewLux high-throughput CCD imager (PerkinElmer) wherein single end-point measurements of luminescence are acquired using a clear filter.
In the case of `CC1(C(=O)NS(=O)(=O)c2cccc(F)c2)CCN1C(=O)Cc1ccc(Cl)cc1Cl` (stereo unspecified), the max response was -3.09%. Next, `COc1ccc(S(=O)(=O)c2c[nH]c(=S)[nH]c2=O)cc1Cl`: -71.5% (active); `CC(=O)N(CC1CCCO1)C1(C(=O)NC2CCCC2)CCCCC1` (stereo unspecified): 8.44%; `CC(=O)c1ccc(Nc2nc(C(N)c3ccccc3Cl)cs2)cc1` (stereo unspecified): 1.57%. Turning to `Cc1cc(N2C(=O)C(O)=C(C(=O)c3ccc(C)o3)C2c2ccc(OCc3ccccc3)cc2)no1` (stereo unspecified), the max response was -59.9% (active).

Regarding `CCCCN(C=O)c1c(CC)nc2c(OCc3ccccc3C(=O)OC)cccn12`, the max response was -7.91%.

Consider `C#CCOCCOCCOCCNc1nc(N2CCN(C(=O)CCCCCCCCCCNC(=O)[C@H]([C@@H](C)CC)n3cc(CCCCN=C(N)N)nn3)CC2)nc(N2CCN(C(=O)CCCCCCCCCCNC(=O)[C@H](CO)n3cc(CCCSC)nn3)CC2)n1`, for which the max response was -95.3% (active). On to `CCOc1ccc2nc(N(CCN(C)C)C(=O)c3ccc4ccccc4c3)sc2c1`, for which the max response was -3.3%.

As for `CC(OC(=O)CNC(=O)c1ccc(Cl)c([N+](=O)[O-])c1)C(=O)NCc1ccco1` (stereo unspecified), the max response was -12%. For the molecule `COc1ccc(S(=O)(=O)/N=C2\C=C(NS(=O)(=O)c3ccccc3)C(=O)c3ccccc32)cc1`, the max response is -64.4% (active). Regarding `N#Cc1c(-c2cccs2)nc(SCC(=O)c2ccc(Br)cc2)[nH]c1=O`, the max response is -61.8% (active). As for `Cc1cccc(C)c1NC(=O)C(c1ccc(C(F)(F)F)cc1)n1c(=O)c(-c2ccco2)nc2ccccc21` (stereo unspecified), the max response was -54% (active). Turning to `CCOC(=O)C1=CC[C@@H](c2ccccc2)N(S(=O)(=O)c2ccc(C)cc2)[C@H]1c1ccc(CC)cc1`, the max response was 6.84%. On to `CCC(c1nnnn1Cc1ccco1)N(CCc1ccccc1)Cc1cc2ccc(OC)cc2[nH]c1=O` (stereo unspecified), for which the max response is -64.1% (active).

As to `CCC(=O)NC(=Nc1nc2ccccc2s1)NC(=O)CC`, the max response is 10.4%. The figure for `Fc1ccc(/C=N/n2c(COc3ccccc3)n[nH]c2=S)cc1` is 5.11%; for `Cc1cc2nc(-c3ccco3)c(Cc3cccc(F)c3)n2c(C)c1Br` it is -66.2% (active); for `CC(C)N(Cc1nnc(-c2ccccc2Br)o1)C(=O)c1cc(Cl)nc2ccccc12` it is 9.3%.

Consider `CCc1c(N=O)c(-c2ccccc2)n(O)[n+]1[O-]`, for which the max response is -5.54%.

`OC(c1cc(Cl)cc(Cl)c1)c1ncc(-c2ccccc2C(F)(F)F)[nH]1` (stereo unspecified): the max response was 14.3%.

Turning to `NC(Cc1ccccc1)c1csc(Nc2cc(Oc3ccccc3)ncn2)n1` (stereo unspecified), the max response is 1.15%. Turning to `O=C(NCc1ccc(F)cc1)c1cc(C2CCCCN2C(=O)c2ccccn2)on1` (stereo unspecified), the max response is -11.1%. For `Cc1cc(Cl)ccc1-c1nc(NCCN(C)C)nc2ccsc12`, the max response is 2.25%. With `COc1cccc2c1C(=O)c1c(O)c3c(c(O)c1C2=O)CC(O)(C(C)=NNC(=O)c1ccc(Cl)c(Cl)c1)CC3OC1CC(N)C(O)C(C)O1` (stereo unspecified), the max response is -61.1% (active). As for `COc1ccc(C)cc1-n1nnnc1SCc1nc2ccccc2c(=O)[nH]1`, the max response was -6.87%. For the molecule `C[C@H]1CN(c2ccc(Br)cc2)C(=O)[C@@H]1CC(=O)Nc1ccc(Br)cc1`, the max response is -1.71%. For `CCOC(=O)C1=CC[C@@H](c2ccncc2)N(S(=O)(=O)c2ccc(C)cc2)C1`, the max response is -0.549%.

With `CCCCC(=O)N(C)c1c(CC)nc2c(OCc3ccc(S(C)(=O)=O)cc3)cccn12`, the max response is -1.42%.

Regarding `CC(=O)Nc1cc(-c2ccc(N3CCN(C)CC3)cc2)cn2c(-c3cccc(C(=O)N(C)C)c3)cnc12`, the max response was 4.25%. For the molecule `CCOc1cccc(/C=N/NC(=S)NCCN2CCOCC2)c1O`, the max response is -0.183%. Next, `CCSc1nc(C)c(CCOc2cccc(C)c2)c(=O)[nH]1`: 0.672%; `O=[N+]([O-])c1cc(S(=O)(=O)Nc2cccc(Cl)c2)ccc1N=Nc1c(O)[nH]c2ccccc12`: -75.5% (active). For the molecule `COc1cc(OC)c(C(=O)NNC(=O)c2ccc(NS(=O)(=O)c3cccs3)cc2)cc1OC`, the max response was -9.62%.

On to `Cc1ccc([C@H]2N[C@]3(CCCN(CC4CCCCC4)C3=O)[C@H]3C(=O)N(Cc4ccccc4)C(=O)[C@@H]23)cc1`, for which the max response is -7.84%. Take `Cc1ccc(NC(=O)CC2S/C(=N/N=C3\CCCc4ccccc43)NC2=O)cc1` (stereo unspecified): the max response was 27.6%.

Turning to `O=C(NC1CCCC1)C1c2ccccc2OCC(=O)N1Cc1ccccc1` (stereo unspecified), the max response is -0.138%. As to `Cc1cc(NC(=O)COc2ccc([N+](=O)[O-])cc2)no1`, the max response was -7.69%.

With `CCOC(=O)c1cc2c(=O)[nH]c(C(Cl)(Cl)Cl)nc2o1`, the max response was -59.5% (active). On to `CCCNC(=O)C1(C)CCN(Cc2csc(-c3ccc(Cl)cc3)n2)C1` (stereo unspecified), for which the max response was -11.7%.

On to `CCC(c1nnnn1-c1ccc2c(c1)OCCO2)N1CCN(c2ccc(C(F)(F)F)cn2)CC1` (stereo unspecified), for which the max response was -0.412%. For the molecule `O=c1[nH]n2c(-c3ccccc3)nc(O)c2c2ccccc12`, the max response was -2.92%. Next, `O=C(NCc1cccnc1)c1cc(C2CCCN(C(=O)CCCc3ccccc3)C2)on1` (stereo unspecified): 1.02%; `O=c1[nH]c(/C=C/c2cccc(Br)c2)nc2ccccc12`: -0.363%.

As for `Cc1ccc(S(=O)(=O)N2[C@@H](Cc3ccccc3)CO[C@H]2CC(=O)OCc2ccccc2)cc1`, the max response was 4.77%. Take `CC(C)(C)C1CCC(=O)N2CCC[C@]2(c2ccccc2)C1` (stereo partly specified): the max response was -0.325%. Regarding `CC(=O)c1ccc(S(=O)(=O)N2CCC3(CC2)OCCO3)cc1`, the max response is 1.8%.
